Only some compounds are listed: those with a hit (about 3.7% of all), similar ones and a draw of the others.
Mtb betalactam: beta-lactam sensitization of Mtb H37Rv; AID 434955; hit rate 0.27% among 330,000; inhibition, % at 25 µM; M. tuberculosis H37Rv growth with meropenem, percent inhibition; call rule not given here;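 also: growth measured after seven days incubation then overnight dye step; 0% = bacteria only wells and 100% = bacteria with antibiotic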
Rv3671c protease: Rv3671c (M. tuberculosis) protease inhibition; P9WHR9; inhibition, % at 5.96 µM; hit rate 0.048% among 320,000; in the data active = inhibition above about 38%;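 also: extracellular domain of Rv3671c used as enzyme; 0% = enzyme with DMSO and 100% = no enzyme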
FadD28 binding: M. tuberculosis FadD28 bisubstrate binding inhibition | hit rate 0.22% among 360,000 | FadD28 bisubstrate probe binding, fluorescence polarization | inhibition, % at 12.5 µM | AID 588549; in the data active = inhibition above about 8.5%, passing the limit was not always enough
Mtb FBA inh: Mtb fructose-bisphosphate aldolase inhibition. AID 588726. inhibition, % at 1 µM. purified M. tuberculosis FBA, fluorescence read-out. hit rate 2.3% among 360,000;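 also: 0% = vehicle and 100% = reference inhibitor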
Mtb UGM inh: inhibitors of M. tuberculosis UDP-galactopyranose mutase; P9WIQ1; AID 504406; inhibition, % at 10 µM; purified UGM, fluorescence polarization probe displacement; hit rate 0.06% among 320,000; in the data active = inhibition above about 10%, passing the limit was not always enough
Target sequence (P9WIQ1 whole entry, looked up): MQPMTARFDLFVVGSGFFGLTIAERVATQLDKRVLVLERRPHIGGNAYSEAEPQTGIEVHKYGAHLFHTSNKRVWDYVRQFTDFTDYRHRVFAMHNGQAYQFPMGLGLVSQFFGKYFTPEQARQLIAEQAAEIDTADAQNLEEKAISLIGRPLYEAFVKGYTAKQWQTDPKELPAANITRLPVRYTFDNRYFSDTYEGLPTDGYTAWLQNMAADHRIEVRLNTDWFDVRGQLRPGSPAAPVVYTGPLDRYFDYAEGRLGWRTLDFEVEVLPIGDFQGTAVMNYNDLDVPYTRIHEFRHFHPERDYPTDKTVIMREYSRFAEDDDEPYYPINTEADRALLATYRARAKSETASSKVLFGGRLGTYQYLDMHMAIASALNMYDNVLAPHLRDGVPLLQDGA
GDH-TPI counter-1: GDH-TPI coupled enzyme inhibition counter-screen; GDH-TPI coupled enzyme counterscreen, NADH absorbance; inhibition, % at 4.8 µM; hit rate 1.2% among 360,000; in the data active = inhibition above about 30%;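 also: 0% = DMSO wells and 100% = wells lacking the enzyme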
Mtb FBA inh conf: Mtb FBA inhibition, confirmed; shares compounds with Mtb FBA inh; purified M. tuberculosis FBA, fluorescence read-out; inhibition, % at 1 µM; hit rate 78% among 5,600; AID 651616;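 also: 0% = vehicle wells and 100% = reference inhibitor wells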
GDH-TPI counter-2: counter-screen for M. tuberculosis FBA inhibitors: GDH-TPI coupled enzyme inhibition | shares compounds with Mtb FBA inh | GDH-TPI coupled enzyme counterscreen, fluorescence | inhibition, % at 1 µM | hit rate 81% among 5,600 | AID 652141; in the data active = inhibition above about 10%
GDH-TPI dose: inhibits GDH-TPI coupling enzymes in dose response; shares compounds with Mtb FBA inh; GDH-TPI coupled enzyme assay, fluorescence, artifact counterscreen; IC50, µM; hit rate 79% among 170; AID 652145; call rule not given here
* hit, by the source's call; ? = inconclusive; · = no result shown; + = active, no number. Rule as the data show it, unless noted: active = inhibition above about 27%; inactive = the rest.

SMILES	Mtb betalactam	Rv3671c protease	FadD28 binding	Mtb FBA inh	Mtb UGM inh	GDH-TPI counter-1	Mtb FBA inh conf	GDH-TPI counter-2	others
COc1cc(-c2cc3nc(NC4CCCCC4)ccn3n2)cc(OC)c1OC	·	·	-2	31*	·	11	-8	-7
COCCCNC(=S)N/N=C/c1ccc2c(c1)OCO2	-6	-1	-2	2	0	27	·	·
Cc1ccc(C(=O)Nc2ccc3nccnc3c2)cc1	-14	1	-1	37*	-1	12	44*	36*
O=C1NN=C2CCCCCCC12 (stereo unspecified)	·	·	-1	29*	·	11	85*	70*
COc1cccc2cc(C(C)=O)c(=O)oc12	-1	2	-3	1	1	-4	·	·
Cn1c(=O)c2cc(NC(=S)NCc3ccccc3F)ccc2n1Cc1ccccc1	·	·	0	18	·	10	·	·
Cc1ccc2nc(-c3ccc(NS(=O)(=O)c4c(C)n(C)c(=O)n(C)c4=O)cc3)sc2c1	-6	-10	-1	17	2	17	·	·
Fc1cccc2sc(Nc3nnc(-c4ccccc4)o3)nc12	?	0	-3	64*	2	45*	+	+
Cc1oc2cc(O)ccc2c(=O)c1-c1ccccc1	12	1	-1	71*	-1	24	199*	161*
CCOC(=O)C1CCN(C(=O)Cn2cc(C(=O)c3ccco3)c3ccccc32)CC1	-6	1	-2	-1	-2	13	·	·
Cn1cnnc1SC/C(O)=C(\C#N)c1nc2ccccc2[nH]1	-8	2	0	-1	2	28	·	·
Cc1cccc(-c2nc(C#N)c(NCc3ccco3)o2)c1	8	-10	-3	48*	1	5	165*	135*
CCC(NC(=O)Cc1c(C)c2c(cc(C)c3c(C)c(C)oc32)oc1=O)C(=O)O (stereo unspecified)	-7	·	-2	37*	-1	30	193*	179*
Oc1ccc(/C=N/N(c2ccccc2)c2ccccc2)cc1O	-3	1	3	-1	-3	4	·	·
O=C1CC(c2ccc3c(c2)OCCO3)Oc2ccccc21 (stereo unspecified)	3	-3	0	-1	-1	7	·	·
CCNC(=S)Nc1ccc2c(c1)c(=O)n(C)n2CC=C(C)C	·	·	-1	63*	·	3	185*	152*
CN1CCc2c(sc3nc(SCC(=O)N4CCOCC4)nc(N)c23)C1	1	-8	-1	54*	-3	-1	9	5
N#Cc1c(NCCCO)nc(NCc2ccccc2)c2c1CCN(Cc1ccccc1)C2	31	-3	-1	32*	0	8	116*	108*
CCOC(=O)C1CCCN(C(=O)c2cc3cc4ccc(OC)cc4nc3o2)C1 (stereo unspecified)	3	8	-1	92*	2	23	55*	32*
CCCCn1nc2cc(C(=O)NCc3ccc4c(c3)OCO4)ccc2c1OCC	0	3	2	34*	-4	-1	176*	141*
CCCCCn1c(NC(=O)c2ccco2)c(S(=O)(=O)c2ccc(C)cc2)c2nc3ccccc3nc21	-5	-19	1	96*	1	24	30*	21*
COc1ccc(-c2sc3cc(OC)c(OC)cc3c2C#CCCO)cc1	·	9	0	24	-1	26	·	·
O=C(Cc1ccccc1)Nc1ccc(-c2nnc(-c3ccco3)o2)cc1	1	-17	0	51*	3	15	+	151*
COc1cc2[nH]c3c(N4CCN(c5ccccn5)CC4)ncnc3c2cc1OC	99	-5	9.1*	29*	-1	0	-5	-7
CC(=O)NCCNC(=O)C1Cc2c(-c3ccc4c(c3)OCO4)ccnc2O1 (stereo unspecified)	·	·	-2	65*	·	-9	19	-3	GDH-TPI dose=2.9*
SMILES	Mtb betalactam	Rv3671c protease	FadD28 binding	Mtb FBA inh	Mtb UGM inh	GDH-TPI counter-1	Mtb FBA inh conf	GDH-TPI counter-2	others
COc1cc2c3c([nH]c2cc1F)C(=O)NCC3	-1	5	-5	102*	4	-4	71*	46*
Cn1cccc1CN1CCC[C@]2(N[C@H](c3ccccc3)[C@@H]3C(=O)N(Cc4ccccc4)C(=O)[C@@H]32)C1=O	·	·	-1	-1	·	5	·	·
CC(=O)Nc1ccc(Br)c2ccccc12	5	5	-2	-3	-2	5	·	·
COc1cccc(C(=O)N2CCN(C(=O)C3CC3)CC2)c1	·	·	0	1	·	-2	·	·
CCOC(=O)C1(C)CCCCN1C(=O)c1cccnc1 (stereo unspecified)	·	·	-2	2	·	7	·	·
COc1ccc(-c2ccc(C(=O)NCc3ccc(F)c(F)c3)c3occc23)c(C)c1	·	·	-3	10	·	4	·	·
COCCN1CCN(C(=O)C2CCC(=O)N(Cc3ccccc3OC)C2)CC1 (stereo unspecified)	-11	3	-1	4	0	19	·	·
CC(C)C(=O)Nc1cc(-c2nc3ncccc3o2)ccc1Cl	1	1	-5	6	-1	6	·	·
COc1ccc2cc(CCNC(=O)c3ccc(S(=O)(=O)N4CCOCC4)cc3)c(=O)[nH]c2c1	10	-8	-4	79*	2	15	105*	85*
O=C(Nc1ccc2c(c1)OCO2)C1Cc2c(-c3ccncc3)ccnc2O1 (stereo unspecified)	·	·	-1	0	·	14	·	·
CCOCCCn1c(C)nc2c(c1=O)c1nc3ccccc3nc1n2-c1ccc(C)cc1	·	-3	-1	5	3	5	·	·
COc1ccc(-c2nnc3ccc(SCC(=O)NCC4CCCO4)nn23)cc1 (stereo unspecified)	1	-5	1	2	1	1	·	·
O=C(O)c1ccc(COc2ccc3c4c(c(=O)oc3c2)CCC4)o1	-6	1	-7	34*	1	22	95*	64*
CC(C)C(=O)Nc1cccc(-c2nc3ccccc3o2)c1	-1	-8	1	8	0	14	·	·
COC(=O)c1cc(C#N)c(N2CC(C)OC(C)C2)nc1C (stereo unspecified)	6	-7	-1	35*	3	5	65*	44*
COC(=O)C1(C)CCc2cc(OC)ccc2C1=O (stereo unspecified)	0	-5	-1	-1	2	-5	·	·
C[C@H]1CNC(=O)c2c(C(=O)N3CCN(C(=O)OC(C)(C)C)CC3)ncn21	·	·	1	1	·	·	·	·
Cc1cc(N2CCOCC2)nc2ccc(NC(=S)N3CCCCC3C)cc12 (stereo unspecified)	94	14	-1	36*	-1	14	122*	95*
Cn1c(C(=O)N[C@@H](Cc2ccccc2)C(=O)O)cc2cc(F)ccc21	-5	9	-4	8	1	-9	·	·
Nc1ccccc1C(=O)NCc1ccc(Cl)cc1	7	5	0	49*	-1	11	161*	139*
